Screening data deposited in PubChem BioAssay by several laboratories.
Sampled rows, rich in hits. Any-hit rate of the full collection: about 1.4%.
CCHF vOTU inh = CCHFV vOTU protease inhibitors, primary screen, biochemical, Pep-AMC substrate, fluorescence; Crimean-Congo hemorrhagic fever virus L polyprotein viral ovarian tumor (vOTU) protease …; inhibition, % at 11.5 µM; hit rate 0.55% among 370,000; AID 651958, 2012; in the data active = inhibition above about 30%; also: 0% = vehicle wells with enzyme and 100% = no enzyme wells
VHR inh abs = VHR1 phosphatase inhibitors, primary screen, biochemical, absorbance, uHTS. hit rate 0.52% among 290,000. recombinant VHR phosphatase, pNPP absorbance. inhibition, % at 13.3 µM. AID 1654, 2009; in the data active = inhibition above about 50%
Target sequence (P51452 whole entry, looked up): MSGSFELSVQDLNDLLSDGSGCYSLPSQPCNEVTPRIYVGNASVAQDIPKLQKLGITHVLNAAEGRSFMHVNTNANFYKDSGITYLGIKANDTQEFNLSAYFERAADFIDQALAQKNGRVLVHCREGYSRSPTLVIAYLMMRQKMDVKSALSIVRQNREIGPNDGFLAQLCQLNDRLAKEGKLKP
MazF activator = activators of E. coli MazEF toxin-antitoxin RNase, primary screen, biochemical, fluorescence, uHTS | Endoribonuclease toxin MazF (Escherichia coli (strain K12)), P0AE70 | FAM/BHQ RNA-DNA oligo cleavage fluorescence, 5 h | activation, % at 20 µM | hit rate 0.32% among 350,000; in the data active = activation above about 50%
Target sequence (P0AE70 whole entry, looked up): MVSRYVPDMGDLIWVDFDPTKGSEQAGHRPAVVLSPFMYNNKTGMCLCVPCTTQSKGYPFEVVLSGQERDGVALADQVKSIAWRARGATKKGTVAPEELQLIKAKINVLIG
BJeLR viability = MLPCN primary cell-based screen for lethality selective to Ras in HRASV12 cells | BJeLR (HRASV12) viability, CellTiter-Glo ATP luminescence, 48 h | inhibition, % (test concentration not listed) | hit rate 0.17% among 300,000; in the data active = inhibition above about 50%
3CLpro inhibitor = SARS-CoV 3CLpro protease inhibitors, primary screen, biochemical, quenched FRET; Replicase polyprotein 1ab (Severe acute respiratory syndrome coronavirus), P0C6X7; recombinant SARS-CoV 3CLpro, quenched FRET peptide cleavage; inhibition, % at 6 µM; hit rate 0.14% among 290,000; in the data active = inhibition above about 12%
Numbers without * were called inactive; nt = no result given.

SMILES	CCHF vOTU inh	VHR inh abs	MazF activator	BJeLR viability	3CLpro inhibitor
COc1ccc(C2=CC(=O)C=CC2=O)cc1	nt	-4	nt	99*	-4
COC(=O)[C@H](Cc1ccccc1)N(Cc1cn(Cc2ccccc2)nn1)S(=O)(=O)c1ccccc1Br	0	nt	nt	nt	nt
O=C(CCS(=O)(=O)c1ccccc1)Nc1ccccn1	9	60*	-1	4	-6
COc1ccccc1NC1=C(NC(C)=O)C(=O)c2ccccc2C1=O	3	3	218*	-3	4
CC1=CC(c2ccccc2)n2nc(N3C(=O)C4CC=CCC4C3=O)nc2N1 (stereo not drawn)	-167	57*	3	3	-1
O=C(Nc1ccc(F)cc1)OCc1cn(Cc2ccc(F)c(F)c2)nn1	8	nt	nt	nt	nt
CCOC(=O)/C=c1/s/c(=C\c2c(OC)ccc3ccccc23)c(=O)n1CC(=O)NCC1CCCO1 (stereo not drawn)	17	nt	184*	nt	nt
CCN1CCCC1CN(Cc1cc2c(C)cc(C)cc2[nH]c1=O)C(=O)NC1CCCCC1 (stereo not drawn)	3	0	59*	-4	1
CCOC(=O)C1CCCN(C2=NC(=O)/C(=C/c3ccc(N(C)C)cc3)S2)C1 (stereo not drawn)	7	53*	-176	-4	-4
COc1cccc(CNC(=O)C2CCC(CNS(=O)(=O)c3cccc4cccnc34)CC2)c1 (stereo not drawn)	12	56*	1	-4	-5
COC(=O)[C@]12C[C@H](CC(=O)NCc3ccc(C)o3)C(=O)N(Cc3ccccc3)C1=C[C@H](COCc1ccccc1)O[C@@H]2C	7	nt	nt	nt	nt
Cc1cc(C)c2cc(CN(CCO)C(=O)NC3CCCCC3)c(=O)[nH]c2c1	-2	-3	-3	1	1
CC(=O)Nc1ccc(S(=O)(=O)N[C@@H](C)C(=O)N2CCN(c3ccccn3)CC2)cc1	0	nt	3	2	nt
CCC(NS(=O)(=O)c1ccc(C)cc1)C(=O)N1CCN(c2ccccn2)CC1 (stereo not drawn)	4	50*	4	-2	-4
CCOc1cc(/C=C2/C(=O)N(c3ccccc3)N=C2C)ccc1OC(=O)c1cccs1	nt	25	-6	-14	6
c1ccc(-c2nnsc2-c2ncc[nH]2)cc1	-18	20	-1	5	4
CN[C@H]1C[C@H]2O[C@@](C)([C@H]1OC)n1c3ccccc3c3c4c(c5c6ccccc6n2c5c31)C(=O)NC4	nt	16	nt	107*	-3
CCOC(=O)C1(CCc2ccccc2)CCN(C(=O)c2cccc(C)n2)CC1	15	25	2	1	-3
CC(=O)N1CCN(C(=S)c2ccc([N+](=O)[O-])cc2)CC1	7	-20	-1	-13	1
C/C(=N\Nc1ncc(Cl)cc1Cl)c1ccccn1	nt	7	-29	67*	0
CSc1ccccc1NC(=O)Nc1cccc(Cl)c1	-1	17	119*	1	3
O=c1cc(O)c2ccc(O)cc2o1	-3	16	10	0	12
Cc1cccc(-c2cccc3c4c([nH]c23)[C@@H]2C[C@H](N(C)C(=O)Nc3ccccc3C)[C@H]([C@H](C)O)CN2CC4)c1	-2	nt	nt	nt	nt
O=C(NCCc1c[nH]c2ccccc12)c1ccc2c(c1)ncn2C1CCCCC1	0	nt	nt	nt	nt
CCN(C(=O)COC(=O)c1ccc(Sc2ncn[nH]2)c([N+](=O)[O-])c1)c1ccccc1	-2	nt	nt	nt	nt
SMILES	CCHF vOTU inh	VHR inh abs	MazF activator	BJeLR viability	3CLpro inhibitor
CCCOc1ccc2oc(=O)c3c(c2c1)CCCN3C(=O)CN1CCN(c2ncccn2)CC1	0	56*	3	-7	5
CCc1[nH]nc(C(=O)N2CCCC(C(=O)c3cccc(C(F)(F)F)c3)C2)c1C (stereo not drawn)	25	52*	-9	2	-4
CCOC(=O)c1c2c(n(C)c1COC)C(=O)C(=O)c1ccc(Br)cc1-2	nt	nt	nt	69*	0
O=c1oc2ccc3ccccc3c2cc1-c1nc2ccccc2o1	-111	nt	329*	3	6
O=c1[nH]nc(CNc2ccc(C(F)(F)F)cc2)c2ccccc12	2	9	1	-4	0
COC(=O)[C@H](C)N(Cc1cn(Cc2ccccc2)nn1)S(=O)(=O)c1ccccc1Br	8	nt	nt	nt	nt
CC(=O)c1cc(-c2ccc(S(C)(=O)=O)cc2)c(=O)n2c1CCC2	-33	nt	nt	nt	nt
C=CCNc1nc(N2CCOCC2)c(C#N)c2c1CN(C)CC2	10	-4	54*	-3	3
CCOC(=O)Cn1cc(CN2C(C(=O)OC)CN(Cc3ccc(C)cc3)CCS2(=O)=O)nn1 (stereo not drawn)	0	nt	nt	nt	nt
Cc1nn(-c2ccccc2)c2nc(=O)n(-c3ccccc3)cc12	0	56*	-3	4	-2
Cc1nc2sc(C(=O)NCc3ccncc3)c(N)c2c(C)c1Cl	-5	nt	nt	nt	nt
O=[N+]([O-])c1nn(-c2ccc3c(c2)OCCO3)n(O)c1=NCc1ccccc1Cl	-15	7	71*	-8	-7
COc1ccc2oc(C(=O)OCC(=O)Nc3cc(S(=O)(=O)N4CCOCC4)ccc3OC)c(C)c2c1	-2	nt	-4	0	nt
O=C(CN1C(=O)/C(=C/c2cccc(Br)c2)SC1=S)NCCCN1CCOCC1	-1	-2	-11	-1	-1
O=C(CCCN1C(=O)/C(=C/c2cccc(Br)c2)SC1=S)NCCCN1CCOCC1	-5	-21	4	77*	1
COc1ccc2c(c1)c1nc3ccccc3nc1n2Cc1ccc(OC)c(OC)c1	-2	21	116*	15	0
Cc1cccc(NC(=S)NN2CCN(C)CC2)c1C	5	20	0	-5	0
CC1CCN(c2ccc3c(c2)S(=O)(=O)c2cccc(C(=O)NCc4cccc(F)c4)c2C3=O)CC1	3	nt	97*	nt	nt
COc1ccc(NC(=O)C2CCN(C(=O)[C@@H]3Cc4ccccc4CN3C(=O)OC(C)(C)C)CC2)cc1	11	16	4	2	-3
COc1ccc(CNCC#Cc2cccnc2)c(OC)c1	0	nt	nt	nt	nt
C[C@@H]1CCCN1c1cccc2c1S(=O)(=O)N1CC[C@H](C1)O2	-6	nt	nt	nt	nt
CCN(C(=O)C1CCCN(c2nnc(-n3cccc3)s2)C1)c1ccccc1C (stereo not drawn)	5	nt	nt	nt	nt
C[n+]1cn(/N=C/c2ccccc2)c2ccccc21	-6	54*	-4	-2	0
Nc1nc(N2CCCCC2)nc(N2CCCCC2)n1	7	52*	4	0	0
O=C(Nc1sc2c(c1C(=O)O)CCCCC2)c1ccccc1	10	-12	21	7	4
O=C(NCC1CCCO1)C(c1ccco1)N(Cc1ccc(F)cc1)C(=O)CN1C(=O)c2ccccc2S1(=O)=O (stereo not drawn)	-5	58*	-15	3	0
CSCCCNC(=O)CN1C(=O)C2CCCCN2C(=O)c2ccccc21 (stereo not drawn)	-1	nt	nt	nt	nt
